Most compounds without a hit are left out; they make up all but 2.5% or so of the library.
MBD2 DNA inh: MBD2-methylated oligo binding inhibition. TR-FRET, MBD2 binding to methylated oligonucleotide. inhibition, % at 4.4 µM. actives 0.31% (n = 370,000). Q9UBB5; in the data active means inhibition above about 13%
LEDGF integ inh: blocks HIV-1 LEDGF/p75-dependent DNA integration | TR-FRET IN-LEDGF/p75 DNA integration, Eu/Cy5 | inhibition, % at 3.7 µM | actives 0.64% (n = 370,000);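 active means inhibition above the screen-wide mean plus 3 SD, cut at about 13% in these data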;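 further: signal is the Cy5 over europium emission ratio at 671 and 618 nm; 0% = plate median of compound wells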
PRMT1 inh: PRMT1 (human) inhibition, primary screen; inhibition, % at 2.79 µM; AID 652257; recombinant PRMT1, activity-based probe fluorescence polarization; actives 1.3% (n = 370,000); Q99873;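 active means inhibition above about 21% made by adding two undisclosed values, limit read from the data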
Target sequence (Q99873 whole entry, looked up): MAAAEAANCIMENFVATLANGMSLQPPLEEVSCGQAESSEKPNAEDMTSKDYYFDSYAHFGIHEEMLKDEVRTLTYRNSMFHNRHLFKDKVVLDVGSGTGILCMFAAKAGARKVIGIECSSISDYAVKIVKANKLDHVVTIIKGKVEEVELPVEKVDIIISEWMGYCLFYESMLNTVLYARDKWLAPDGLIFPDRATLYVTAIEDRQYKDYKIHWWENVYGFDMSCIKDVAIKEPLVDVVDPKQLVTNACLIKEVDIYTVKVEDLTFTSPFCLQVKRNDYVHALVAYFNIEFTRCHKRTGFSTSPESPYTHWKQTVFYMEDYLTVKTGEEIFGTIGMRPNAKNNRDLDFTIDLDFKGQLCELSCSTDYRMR
UHRF1 binding: UHRF1 methyl-DNA binding inhibition; inhibition, % at 4.4 µM; Q96T88; UHRF1 binding to methylated oligo, TR-FRET; actives 0.75% (n = 370,000); in the data active means inhibition above about 21%;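 further: UHRF1 SRA domain binding a hemimethylated CpG hairpin DNA probe; 0% = median of test compound wells and 100% = reference inhibitor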
PRMT1 confirm: confirmation of human PRMT1 inhibitors; inhibition, % at 2.79 µM; actives 42% (n = 3,300); recombinant His-PRMT1, activity-based probe fluorescence polarization; shares compounds with PRMT1 inh;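 active means mean inhibition across replicates above the hit cutoff derived for the earlier primary screen, cut at about 22% in these data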
Starred values were filed as active, the others as inactive.

What do the screens show for `C=CCn1c(SCCN2CCOCC2)nc2c1c(=O)[nH]c(=O)n2C`?
MBD2 DNA inh: 0.5; LEDGF integ inh: -0.4; PRMT1 inh: 1.9; UHRF1 binding: 1.4

Results for N#Cc1ccc(-c2ccccc2)nc1SCC(=O)c1cc2ccccc2oc1=O ?
MBD2 DNA inh: 2.1; LEDGF integ inh: 0.2; PRMT1 inh: 34.5*; UHRF1 binding: 6.2; PRMT1 confirm: 8.0

How did COc1cc(C(=O)NCC2CCCO2)ccc1OCc1ccccc1Cl (configuration not stated) do in these assays?
MBD2 DNA inh: -10.3; LEDGF integ inh: 0.5; PRMT1 inh: -2.5; UHRF1 binding: -4.2

Results for O=C1CSC(=S)N1/N=C/c1c(F)cccc1F ?
MBD2 DNA inh: 1.0; LEDGF integ inh: 3.0; PRMT1 inh: 17.2; UHRF1 binding: -7.1

How did Cc1nc(SC2CC(=O)N(c3ccccc3)C2=O)n[nH]1 (configuration not stated) do in these assays?
MBD2 DNA inh: 2.3; LEDGF integ inh: -0.6; PRMT1 inh: 50.3*; UHRF1 binding: 2.3; PRMT1 confirm: 62.6*

Results for COc1ccc(N(CC(=O)NCCC2=CCCCC2)S(=O)(=O)c2c(C)[nH]c(=O)[nH]c2=O)cc1 ?
MBD2 DNA inh: -4.9; LEDGF integ inh: 3.1; PRMT1 inh: -1.4; UHRF1 binding: 0.7

Results for COc1ccc(C2CC(c3cccs3)=NN2C(=O)COC(=O)c2cncc(Br)c2)cc1OC (configuration not stated) ?
MBD2 DNA inh: 5.9; LEDGF integ inh: 5.2; PRMT1 inh: -9.5; UHRF1 binding: -2.2

How did COc1ccc(N2C(=O)CC(N3CCC(O)(c4ccc(Cl)cc4)CC3)C2=O)cc1 (configuration not stated) do in these assays?
MBD2 DNA inh: -0.4; LEDGF integ inh: 7.0; PRMT1 inh: 76.9*; UHRF1 binding: -1.8; PRMT1 confirm: -1.1

Results for O=C(c1ccoc1)N1CCN(c2cc(-c3ccco3)nc3cc(-c4ccco4)nn23)CC1 ?
MBD2 DNA inh: 8.0; LEDGF integ inh: 9.3; PRMT1 inh: 33.9*; UHRF1 binding: 1.6; PRMT1 confirm: -0.7

Results for CSc1ccc(CNC(=O)C2CCC(=O)N(Cc3cccc(F)c3)C2)cc1 (configuration not stated) ?
MBD2 DNA inh: 0.5; LEDGF integ inh: -0.6; PRMT1 inh: -0.8; UHRF1 binding: -2.5

What do the screens show for `CCOc1ccc(Cl)cc1-c1cc(C(=O)Nc2ccc(C(C)C)cc2)[nH]n1`?
MBD2 DNA inh: 6.2; LEDGF integ inh: -2.8; PRMT1 inh: 3.2; UHRF1 binding: 5.3

Results for N#Cc1c(N)[nH]c(=S)c(C#N)c1-c1ccccc1 ?
MBD2 DNA inh: -3.5; LEDGF integ inh: -1.3; PRMT1 inh: 38.5*; UHRF1 binding: 5.4; PRMT1 confirm: 14.4

How did O=C(O[C@H]1CC[C@@]23CCCN2C(=O)CCC[C@H]3C1)N1CCOCC1 do in these assays?
MBD2 DNA inh: -0.8; LEDGF integ inh: -0.9; PRMT1 inh: 1.9; UHRF1 binding: 4.1

How did O=[N+]([O-])c1ccc(Oc2cccc3cccnc23)c([N+](=O)[O-])c1 do in these assays?
MBD2 DNA inh: -6.5; LEDGF integ inh: 1.8; PRMT1 inh: -0.9; UHRF1 binding: -7.1

Results for O=c1c([N+](=O)[O-])c(Cl)c2ccccc2n1Cc1ccccc1 ?
MBD2 DNA inh: -0.4; LEDGF integ inh: 0.7; PRMT1 inh: 42.6*; UHRF1 binding: 4.5; PRMT1 confirm: 36.0*

What do the screens show for `CCCCCC(=O)N(O)C1CC(=O)N(c2ccccc2)C1=O` (configuration not stated)?
MBD2 DNA inh: -3.2; LEDGF integ inh: -0.9; PRMT1 inh: 83.6*; UHRF1 binding: 4.3; PRMT1 confirm: 85.3*

What do the screens show for `Cc1c(C)n(Cc2ccccc2)c2ccc(C(=O)OCCCN(C)C)cc12`?
MBD2 DNA inh: -4.0; LEDGF integ inh: 0.2; PRMT1 inh: 1.1; UHRF1 binding: 1.4

Results for NC(=O)c1ccc(SCC(=O)OCC(=O)NCc2cccs2)c([N+](=O)[O-])c1 ?
MBD2 DNA inh: 4.2; LEDGF integ inh: 2.9; PRMT1 inh: 44.9*; UHRF1 binding: 2.5; PRMT1 confirm: -4.1

How did O=C(O)CN1C(=O)C2C3CC(C2C1=O)C1C(c2ccc(F)cc2)c2sc(=O)[nH]c2SC31 (configuration not stated) do in these assays?
MBD2 DNA inh: 3.6; LEDGF integ inh: 1.0; PRMT1 inh: 36.7*; UHRF1 binding: -0.9; PRMT1 confirm: 22.0*

What do the screens show for `CCn1cc(C(=O)N2CCN(c3ccc(F)cc3)CC2)c(=O)c2ccc(C)nc21`?
MBD2 DNA inh: 2.6; LEDGF integ inh: -1.4; PRMT1 inh: -0.6; UHRF1 binding: 1.4

What do the screens show for `CCOC(=O)C1=C(C)N=c2sc(=Cc3ccc(OCC(=O)O)cc3)c(=O)n2C1c1ccc(SC)cc1` (configuration not stated)?
MBD2 DNA inh: -1.9; LEDGF integ inh: 8.7; PRMT1 inh: 29.6*; UHRF1 binding: 12.7; PRMT1 confirm: 2.2

How did COc1ccccc1CN(C)C(=O)c1ccc2c(c1)NC(=O)CS2 do in these assays?
MBD2 DNA inh: 2.7; LEDGF integ inh: -5.2; PRMT1 inh: 1.7; UHRF1 binding: 1.4

Results for CC(NC(=O)CCCc1c[nH]c2ccccc12)c1ccc(F)cc1 (configuration not stated) ?
MBD2 DNA inh: 1.5; LEDGF integ inh: 1.8; PRMT1 inh: 0.0; UHRF1 binding: -0.6

Results for Cc1cccc(NC(=O)C(NS(=O)(=O)c2ccc3c(c2)CCC(=O)N3)c2ccccc2)n1 (configuration not stated) ?
MBD2 DNA inh: 2.0; LEDGF integ inh: -1.6; PRMT1 inh: 47.1*; UHRF1 binding: -1.3; PRMT1 confirm: 48.0*

What do the screens show for `CC1Cc2cc(S(=O)(=O)NCc3ccccc3)ccc2N1C(=O)C1CC1` (configuration not stated)?
MBD2 DNA inh: 4.7; LEDGF integ inh: -5.3; PRMT1 inh: 46.5*; UHRF1 binding: 3.4; PRMT1 confirm: 3.3

What do the screens show for `CCC(C)(C)C1CCC2(CC1)NC(=O)N(CC(=O)NC(C)CCc1ccccc1)C2=O` (configuration not stated)?
MBD2 DNA inh: -2.3; LEDGF integ inh: 1.9; PRMT1 inh: -0.8; UHRF1 binding: -1.2

Results for CC(C)(C)NC(=O)CN(C(=O)c1ccc(CN2CCOCC2)o1)c1ccc2c(c1)OCCO2 ?
MBD2 DNA inh: 0.8; LEDGF integ inh: 6.8; PRMT1 inh: 3.2; UHRF1 binding: 5.8

How did CC(=O)Nc1ccc(CN2C(=O)C(C)(C)ON=C2c2ccc(NC(C)=O)cc2)cc1 do in these assays?
MBD2 DNA inh: -3.3; LEDGF integ inh: -4.3; PRMT1 inh: 2.5; UHRF1 binding: -1.2

Results for CC(=O)OCC1=C(C(=O)O)N2C(=O)[C@@H](NC(=O)Cc3ccccc3)[C@H]2SC1 ?
MBD2 DNA inh: -5.2; LEDGF integ inh: 0.1; PRMT1 inh: 26.7*; UHRF1 binding: -4.0; PRMT1 confirm: 10.7

How did Cc1nc(S/C(=C\c2ccc(OCc3ccccc3Cl)cc2)C(=O)O)n[nH]1 do in these assays?
MBD2 DNA inh: 0.8; LEDGF integ inh: 1.7; PRMT1 inh: -0.7; UHRF1 binding: -1.2

How did Cc1cc(C(=O)O[C@H]2CCC[C@]3(C(=O)N(Cc4ccccc4)c4ccccc43)[C@H]2NC(=O)CCc2ccccc2)no1 do in these assays?
MBD2 DNA inh: 2.8; LEDGF integ inh: 0.5; PRMT1 inh: -2.9; UHRF1 binding: 0.1

What do the screens show for `Cc1ccc2cccc(S(=O)(=O)N3CCCc4ccccc43)c2n1`?
MBD2 DNA inh: -6.4; LEDGF integ inh: 9.2; PRMT1 inh: -4.8; UHRF1 binding: -0.2

Source: PubChem BioAssay
